ChEMBL document CHEMBL3988442, “University of Dundee, Small-Polar-MMV Screening Library” (2021)
Entries with a potency or affinity are not part of this list.

Each molecule was assayed against T1, Ubiquitin-activating enzyme e1, putative (Leishmania donovani (strain BPK282A1)) (UniProt E9BSI1) (assay: Leishmania donovani Ubiquitin Activating Enzyme (LdE1)). Conditions: 30 µM.
T1 sequence (whole entry): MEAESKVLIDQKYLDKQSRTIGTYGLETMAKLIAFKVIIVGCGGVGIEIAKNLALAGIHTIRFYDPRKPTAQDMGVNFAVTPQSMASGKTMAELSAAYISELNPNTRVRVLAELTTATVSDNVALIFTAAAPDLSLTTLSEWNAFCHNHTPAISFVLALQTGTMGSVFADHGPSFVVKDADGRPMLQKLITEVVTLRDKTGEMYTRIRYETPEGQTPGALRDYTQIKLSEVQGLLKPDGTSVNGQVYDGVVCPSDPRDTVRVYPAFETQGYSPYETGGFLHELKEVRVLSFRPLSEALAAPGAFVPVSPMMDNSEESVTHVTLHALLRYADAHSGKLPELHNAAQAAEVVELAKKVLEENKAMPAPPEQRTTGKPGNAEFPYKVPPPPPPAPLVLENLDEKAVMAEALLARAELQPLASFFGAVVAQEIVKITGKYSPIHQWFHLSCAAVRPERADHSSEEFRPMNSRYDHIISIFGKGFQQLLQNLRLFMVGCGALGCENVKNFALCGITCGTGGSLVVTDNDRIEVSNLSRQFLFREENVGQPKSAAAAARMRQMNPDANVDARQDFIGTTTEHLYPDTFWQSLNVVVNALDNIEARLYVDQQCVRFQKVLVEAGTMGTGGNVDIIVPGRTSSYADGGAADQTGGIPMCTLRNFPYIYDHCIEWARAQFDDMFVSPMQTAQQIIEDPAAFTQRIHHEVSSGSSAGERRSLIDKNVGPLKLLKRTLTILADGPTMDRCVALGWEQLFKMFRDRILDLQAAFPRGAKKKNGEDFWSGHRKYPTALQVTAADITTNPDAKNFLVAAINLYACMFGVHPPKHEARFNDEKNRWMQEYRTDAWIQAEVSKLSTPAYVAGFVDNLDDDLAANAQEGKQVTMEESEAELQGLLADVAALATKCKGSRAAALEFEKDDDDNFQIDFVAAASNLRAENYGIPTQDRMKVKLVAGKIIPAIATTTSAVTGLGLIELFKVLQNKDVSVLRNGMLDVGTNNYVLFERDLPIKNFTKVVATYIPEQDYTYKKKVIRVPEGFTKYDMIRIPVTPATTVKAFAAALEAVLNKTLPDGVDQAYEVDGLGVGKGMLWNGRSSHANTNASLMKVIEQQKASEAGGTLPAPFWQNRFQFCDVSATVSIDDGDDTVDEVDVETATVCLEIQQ
Format: functional
Parameters: scale not given: direction of the effect not stated beside the values

**Q.** `Cn1c(Cn2ccnc2)nnc1C1CCN(C(=O)C2(C)CC2)CC1` was tested. Which Percent Effect did it give?
**A.** The Percent Effect was 11%.

**Q.** How did the Percent Effect turn out when `O=C(c1cnn(-c2ccccc2F)c1)N1CCN(CCO)CC1` was run?
**A.** Its Percent Effect is 2.67%.

**Q.** With `O=C(NCCCn1cccn1)C1(c2ccc(Br)cc2)CC1` as the molecule, how does the Percent Effect read?
**A.** Its Percent Effect is 8.22%.

**Q.** For `COCCC(=O)N1CCC2(CN(Cc3ccc(OC)c(F)c3)C2)C1`, which Percent Effect is on record?
**A.** Its Percent Effect is 13.7%.

**Q.** For `O=C(c1cccc(S(=O)(=O)NCCCc2ccco2)c1)N1CCOCC1`, which Percent Effect is on record?
**A.** Its Percent Effect is 2.74%.

**Q.** How did the Percent Effect turn out when `CC(=O)N1CCN(Cc2csc(-c3cnn(C)c3)n2)CC1` was run?
**A.** Its Percent Effect is 7.89%.

**Q.** For `Cc1cnn(CCNCC(=O)NCc2ccccc2)c1`, which Percent Effect is on record?
**A.** The Percent Effect was 5.26%.

**Q.** For `CCCc1cc(NC2CCc3ncnn3C2)n2ncnc2n1` (stereo not given), which Percent Effect is on record?
**A.** Its Percent Effect is 5.48%.

**Q.** With `CC(C)Sc1ncccc1C(=O)NCc1ccc(CS(C)(=O)=O)cc1` as the molecule, how does the Percent Effect read?
**A.** The Percent Effect was 13.9%.

**Q.** With `CCc1nnc2n1CCN(Cc1ccc3c(c1)OCCO3)C2` as the molecule, how does the Percent Effect read?
**A.** Its Percent Effect is 18.9%.

**Q.** With `Cc1ccc(CN2CC[C@H]3OCC[C@@H](C(=O)NC4CC4)[C@@H]3C2)o1` as the molecule, how does the Percent Effect read?
**A.** The Percent Effect was 5.41%.

**Q.** For `Cc1nc(C)n(C2CCCN(C(=O)CCc3ccncc3)C2)n1` (stereo not given), which Percent Effect is on record?
**A.** The Percent Effect was 16.2%.

**Q.** For `CCOC[C@H]1CC[C@H]2[C@H](CCN2C(=O)c2ccncc2F)O1`, which Percent Effect is on record?
**A.** Its Percent Effect is 2.7%.

**Q.** How did the Percent Effect turn out when `Cc1ccc(C(=O)NCC2(O)CCOCC2)cc1Br` was run?
**A.** Its Percent Effect is 5.41%.

**Q.** How did the Percent Effect turn out when `N#Cc1cn(C2CC2)c(=O)n(CC(O)c2ccc(OC(F)F)cc2)c1=O` (stereo not given) was run?
**A.** Its Percent Effect is 15.8%.

**Q.** Which Percent Effect does the source give for `O=C(CCc1nc2cccnc2[nH]1)Nc1cccnc1` here?
**A.** The Percent Effect was 22.7%.

**Q.** How did the Percent Effect turn out when `c1cnnc(NCC2CN(Cc3cccc4c3OCCO4)CCO2)c1` (stereo not given) was run?
**A.** Its Percent Effect is 5.2%.

**Q.** For `Cc1cc(N2CCN(Cc3ccc(-c4cc[nH]n4)o3)CC2)cc(C)n1`, which Percent Effect is on record?
**A.** The Percent Effect was 13.3%.

**Q.** `COc1ccnc(N2CCN(C(=O)CN3CCCC3=O)CC2)n1` was tested. Which Percent Effect did it give?
**A.** Its Percent Effect is 18.4%.

**Q.** Which Percent Effect does the source give for `N#Cc1ccnc(N2CCN(Cc3cccc(F)c3)CC2)c1` here?
**A.** Its Percent Effect is 18.9%.
